Structures can show the parent of a compound that is named as a salt.
The compounds below were run on PBMC-derived induced microglia-like cells (piMGLC) (assay: synaptosome phagocytic index relative to DMSO control (fraction of DMSO); higher = more phagocytosis). Settings: concentration: 10 uM (2 uM for compounds listed in Table S2); pretreatment time: 24 h; assay time: 3 h.
Experimental: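 PBMC-derived induced microglia-like cells (piMGLCs) in 96-well plates were pretreated for 24 h with CNS-penetrant library compounds (MedChemExpress HY-L028), mostly at 10 uM; Table S2 lists 9 compounds at 2 uM. pHrodo-Red-labelled human iPSC-neuron synaptosomes (3 ug/well) were then added for 3 h, and cells were fixed and imaged by confocal microscopy. Phagocytic index (synaptosome area / cell count, CellProfiler) is a mean over 3 replicate wells on different plates, normalized to the DMSO control. Compounds leaving <10% of DMSO cell count were marked toxic and given no value.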

SMILES | synaptosome phagocytic index
CCOC(=O)c1cncn1[C@H](C)c1ccccc1 [Etomidate] | 0.926
NCC(CC(=O)O)c1ccc(Cl)cc1 (stereo unspecified) [Baclofen] | 0.783
CCN(C)C(=O)Oc1cccc([C@H](C)N(C)C)c1 [Rivastigmine_(tartrate)] | 1.02
CN(C)c1cc2c(cc1Sc1nc3c(N)nccc3n1CCNCC(C)(C)C)OCO2 [Debio_0932] | 0.767
C=C(C)[C@H]1CN[C@H](C(=O)O)[C@H]1CC(=O)O [Kainic_acid] | 0.701
Cn1c(CCCC(=O)O)nc2cc(N(CCCl)CCCl)ccc21 [Bendamustine_(hydrochloride)] | 0.95
FC(F)(F)c1ccc(N2CCNCC2)nc1Cl | 1.17
COc1cc2c(cc1OC)C1CC(=O)C(CC(C)C)CN1CC2 (stereo unspecified) [Tetrabenazine] | 0.906
CC[C@@H](C(N)=O)N1CCCC1=O [Levetiracetam] | 0.711
C1=CC[C@@H](c2cccnc2)NC1 [Anatabine_(dicitrate)] | 0.984
CC(C)(NC(=O)O[C@@H]1CN2CCC1CC2)c1csc(-c2ccc(F)cc2)n1 [Ibiglustat_(L-Malic_acid)] | 1.05
COc1cccc(NCC(F)Cn2c3ccc(Br)cc3c3cc(Br)ccc32)c1 (stereo unspecified) | 0.0819
Cn1cc(C2=C(c3cn(C4CCN(Cc5ccccn5)CC4)c4ccccc34)C(=O)NC2=O)c2ccccc21 [Enzastaurin] | 0.997
CNC(=O)ON(C(C)=O)C(=O)NC [Caracemide] | 0.78
CN1CCc2ccccc2C1CNC(=O)c1ccc(Cl)c(Cl)c1 (stereo unspecified) | 0.901
CCC(=O)O[C@H]1CC[C@H]2[C@@H]3CCC4=CC(=O)CC[C@]4(C)[C@H]3CC[C@]12C [Testosterone_propionate] | 0.807
C/C(=C\c1csc(C)n1)[C@@H]1C[C@@H]2O[C@]2(C)CCC[C@H](C)[C@H](O)[C@@H](C)C(=O)C(C)(C)[C@@H](O)CC(=O)O1 [Epothilone_B] | 0.842
COc1ccc(C=C2CCCN=C2c2cccnc2)c(OC)c1 [GTS-21_(dihydrochloride)] | 0.922

SMILES | synaptosome phagocytic index
CCOC(=O)c1cncn1[C@H](C)c1ccccc1 [Etomidate_(hydrochloride)] | 0.749
Cc1cccc([C@H](C)c2c[nH]cn2)c1C [Dexmedetomidine_(hydrochloride)] | 0.931
CNCC/C=C/c1cccnc1 [Rivanicline_hemioxalate] | 0.922
COc1ccc(C(CN(C)C)C2(O)CCCCC2)cc1 (stereo unspecified) [Venlafaxine_(hydrochloride)] | 1.02
N[C@@H]1C[C@H]1c1ccccc1 [Tranylcypromine_(hemisulfate)] | 0.949
CN1Cc2cc(Cl)ccc2-n2c(nnc2[C@H]2CC[C@H](Oc3ccccn3)CC2)C1 [Balovaptan] | 1.09
CN1C[C@H](C(=O)N[C@]2(C)O[C@@]3(O)[C@@H]4CCCN4C(=O)[C@H](Cc4ccccc4)N3C2=O)C[C@@H]2c3cccc4[nH]cc(c34)C[C@H]21 [Dihydroergotamine_(mesylate)] | 0.976
O=C(NO)c1cnc(NC2(c3ccccc3)CCC(F)(F)CC2)nc1 | 0.867
O=S(=O)(CC1CS1)c1ccc(Oc2ccccc2)cc1 (stereo unspecified) | 0.514
Cc1sc2c(c1C)C(c1ccc(Cl)cc1)=N[C@@H](CC(=O)OC(C)(C)C)c1nnc(C)n1-2 | 0.3
Clc1ccc(N2CCN(Cc3c[nH]c4ncccc34)CC2)cc1 | 0.89
NCC1(CC(=O)O)CCCCC1 [Gabapentin] | 0.686
CN(C)C(=O)Oc1ccc[n+](C)c1 [Pyridostigmine_(bromide)] | 0.814
NCCc1c[nH]c2ccc(O)cc12 [Serotonin_hydrochloride] | 0.812
CC(C)(NC(=O)O[C@@H]1CN2CCC1CC2)c1csc(-c2ccc(F)cc2)n1 [Ibiglustat] | 1.26
CCN(CCCl)Cc1ccccc1Br [DSP-4_(hydrochloride)] | 1.15
CCN(C)C(=O)Oc1cccc([C@H](C)N(C)C)c1 [Rivastigmine] | 1.03
COc1ccc(OC)c(C(=O)N[C@@H]2CN3CCC2CC3)c1 | 0.646
